An excerpt weighted towards active compounds, which were near 5.4% of everything screened.
MPTP block: inhibitors of mitochondrial permeability transition pore; isolated mouse mitochondria, Ca2+ swelling absorbance, 30 min; inhibition, % at 10 µM; 360,000 tested, 1.4% active; AID 602449;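 active = inhibition of 50% or more, scaled per plate between neutral and stimulator controls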;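 note: 0% = DMSO wells given calcium and 100% = 1 mM EGTA wells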
CSC inhib: blocks cancer stem cells; cancer stem cell-like cells viability, luminescence; inhibition, % at 7.5 µM; 300,000 tested, 1.1% active; in the data active = inhibition above about 75%; tested in HMLE shEcad cells
Calb FLC: C. albicans growth modulation with fluconazole. C. albicans CaCi-2 (fluconazole-resistant clinical isolate) + fluconazole, Alamar Blue growth, 48 h. growth inhibition, % (test concentration not listed). 300,000 tested, 0.57% active. AID 1979;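 active = growth inhibition above about 58% in most replicates, limit read from the data, passing the limit was not always enough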;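 note: all wells also contain fluconazole at 8 µg/ml as a sub-toxic cotreatment; 0% = median of DMSO wells and 100% = median of geldanamycin control wells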
SKKanGAS inh: SKKanGAS growth inhibition; 300,000 tested, 1.3% active; inhibition, % at 7.5 µM; S. pyogenes SKKanGAS, kanamycin growth, BacTiter-Glo, 6 h;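 active = mean replicate score, as percent of positive control median, at least 50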;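 note: strain carries kanamycin resistance gene driven by streptokinase promoter and grows in 40 µg/ml kanamycin; loss of luminescence reflects streptokinase promoter inhibition or plain growth inhibition; 0% = median of DMSO wells and 100% = positive control at its reference dose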
Beta cell apopt: blocks beta cell apoptosis; INS-1E cytokine-induced death, ATP luminescence, 48 h; percent of positive-control rescue, neutral wells zero; protection from apoptosis, % (no concentration beside the values); 300,000 tested, 0.8% active;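 active = Every replicate reaches about 75%, or at least half do and their mean reaches it too, limit read from the data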;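 note: 0% = cytokine-treated negative control wells and 100% = positive control rescue; higher means more ATP so stronger rescue from cytokine killing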
Mdm2 MdmX PPI: inhibitors of human Mdm2/MdmX interaction | inhibition, % at 8 µM | SaOS-2 split-luciferase Mdm2/MdmX complementation, luminescence | AID 485346 | 330,000 tested, 3% active;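 active = inhibition of at least 50% at 8 µM in the primary screen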
* = called active by the depositor.

How did Cc1cccc(Nc2nc(N)nc(CN3CCN(c4ccccc4F)CC3)n2)c1 do in these assays?
MPTP block: -1.0; CSC inhib: -1.1; Calb FLC: 9.6; SKKanGAS inh: 71.9*; Beta cell apopt: -0.8; Mdm2 MdmX PPI: 42.2

Results for COCc1nnc(NC(=O)C2CC(=O)N(C3CCCCC3)C2)s1 (configuration not stated) ?
MPTP block: -0.5; CSC inhib: 9.4; Calb FLC: -2.5; SKKanGAS inh: 11.1; Beta cell apopt: -3.5; Mdm2 MdmX PPI: 6.2

What do the screens show for `CC(=O)c1ccc(O[C@@H]2O[C@H](CO)[C@@H](O)[C@H](O)[C@H]2O)cc1`?
CSC inhib: -0.3; Beta cell apopt: -5.7; Mdm2 MdmX PPI: 12.0

What do the screens show for `COc1cc(/C=C(\C#N)c2ccccn2)ccc1OCc1ccccc1Cl`?
MPTP block: 2.5; CSC inhib: 37.2; Beta cell apopt: 2.0

Results for O=C(COC(=O)Cc1ccc(Br)cc1)NCc1ccccc1 ?
MPTP block: 0.4

How did C/C(=N\NC(=O)c1nnn(-c2nonc2N)c1CN1CCOCC1)c1ccc(CC(C)C)cc1 do in these assays?
MPTP block: 0.2; CSC inhib: -5.4; Calb FLC: 0.2; SKKanGAS inh: -0.7; Beta cell apopt: -9.1; Mdm2 MdmX PPI: 18.9

What do the screens show for `CCCCC(=O)NC(=S)NNC(=O)c1ccc(OC)cc1`?
MPTP block: -2.9; CSC inhib: 14.6; Calb FLC: 2.5; SKKanGAS inh: 86.0*; Beta cell apopt: 22.0; Mdm2 MdmX PPI: 26.9

Results for CCOc1cc(C(=O)OCc2ccc(C(=O)OC)o2)cc(Br)c1OC ?
CSC inhib: 1.3; Calb FLC: 31.4; SKKanGAS inh: -3.8; Beta cell apopt: 2.6; Mdm2 MdmX PPI: 29.0

Results for Cc1ccc(S(=O)(=O)N/N=C/c2cccc([N+](=O)[O-])c2)cc1 ?
MPTP block: 0.2; CSC inhib: -5.3; Calb FLC: 2.2; SKKanGAS inh: -5.7; Mdm2 MdmX PPI: 16.8

Results for CCCC(=O)NC(c1cccs1)c1cc([N+](=O)[O-])c2cccnc2c1O (configuration not stated) ?
MPTP block: 5.3; CSC inhib: 105.7*; Calb FLC: 39.7; SKKanGAS inh: 85.6*; Beta cell apopt: 60.6

How did Cc1n[nH]c(C)c1CCCCOc1ccc([N+](=O)[O-])cc1 do in these assays?
MPTP block: 2.1; CSC inhib: 3.8; Calb FLC: 8.3; SKKanGAS inh: 26.5; Beta cell apopt: -2.3; Mdm2 MdmX PPI: 7.2

What do the screens show for `Cc1ccccc1OC1C(=O)N(Cc2ccc3c(c2)OCO3)C1c1sccc1C` (configuration not stated)?
MPTP block: 1.8; CSC inhib: 49.4; Calb FLC: -5.5; SKKanGAS inh: 13.7; Beta cell apopt: 79.1*; Mdm2 MdmX PPI: 48.4

What do the screens show for `Cn1c(N)c(C(=O)COC(=O)CCCc2c[nH]c3ccccc23)c(=O)n(C)c1=O`?
MPTP block: 1.9; CSC inhib: 3.0; Calb FLC: -0.6; SKKanGAS inh: 75.2*; Beta cell apopt: 0.2; Mdm2 MdmX PPI: 0.2

What do the screens show for `O=C1CC(/C=C/c2ccccn2)=Nc2ccccc2N1`?
MPTP block: 0.1; CSC inhib: 4.6; Calb FLC: 10.7; SKKanGAS inh: 1.3; Beta cell apopt: -13.1; Mdm2 MdmX PPI: 19.9

How did COC(=O)c1nc2ccccn2c1F do in these assays?
MPTP block: -1.6; CSC inhib: -8.5; Calb FLC: 13.7; SKKanGAS inh: -0.1; Beta cell apopt: -4.7; Mdm2 MdmX PPI: 26.9

What do the screens show for `Cc1ccc2nc(N3C(=O)C(O)=C(C(=O)c4ccco4)C3c3cccs3)sc2c1` (configuration not stated)?
MPTP block: 1.8; CSC inhib: 34.5; Calb FLC: 55.7; SKKanGAS inh: 51.7*; Beta cell apopt: -1.1; Mdm2 MdmX PPI: -79.4

How did N#CC1=C(SCC(=O)c2ccc(Cl)cc2)NC2=C(C(=O)CCC2)C1c1ccco1 (configuration not stated) do in these assays?
MPTP block: -3.6; CSC inhib: 92.8*; Calb FLC: 57.9; SKKanGAS inh: 16.1; Beta cell apopt: 8.0; Mdm2 MdmX PPI: 40.2

Results for Cc1ccc(NC(=O)c2cccc(S(=O)(=O)N3CCc4ccccc4C3)c2)nc1 ?
MPTP block: -0.7; CSC inhib: 24.3; Calb FLC: -5.8; SKKanGAS inh: 1.3; Beta cell apopt: -4.6; Mdm2 MdmX PPI: -2.6
